Results: PubChem BioAssay (NCATS)
Records with an inconclusive call do not appear. Entries that show only a call come without a potency. Activity calls are given as the source filed them. Calls follow the shape of the dose curve; as a rule, active = well fitted inhibition curve with a large enough effect; inconclusive = small, poorly fitted or top-dose-only effect; inactive = flat fitted curve, though single readings scatter.

Target: Calcium and integrin-binding protein 1 (Homo sapiens) (UniProt Q99828)
Assay: Primary qHTS for Identification of Calcium Integrin Binding Protein 1 (CIB1) Competitor (AID 1508620);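 also: GST tagged CIB1 binding a fluorescein labelled alphaIIb integrin peptide tracer; top concentration of the series differs between compounds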
Details: CIB1-GST / FITC-alphaIIb peptide fluorescence polarization; series mostly up to 114 µM
Method in brief: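 CIB1-GST (1 uM final) and compound incubated 15 min at room temperature before adding FITC-alphaIIb peptide tracer (100 nM final). Competition for binding read by fluorescence polarization (ex 480, em 540) after another 15 min at room temperature.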

Sequence of Calcium and integrin-binding protein 1 (Homo sapiens) (Q99828 whole entry, looked up): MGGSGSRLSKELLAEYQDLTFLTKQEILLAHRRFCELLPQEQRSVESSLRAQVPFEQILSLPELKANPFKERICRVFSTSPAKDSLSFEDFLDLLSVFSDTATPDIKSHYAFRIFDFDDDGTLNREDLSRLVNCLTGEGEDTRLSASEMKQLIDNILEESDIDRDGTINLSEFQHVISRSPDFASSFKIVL

Row | Compound | Potency
1 | CNC(=O)c1cc(Oc2ccc3nc(N[C@@H]4CCCC[C@H]4O)sc3c2)ccn1 | inactive
2 | CC(C)[C@@H](CS(=O)(=O)C(C)C)N1C(=O)[C@@](C)(CC(=O)O)C[C@H](c2cccc(Cl)c2)[C@H]1c1ccc(Cl)cc1 | inactive
3 | C=C(C)C(=O)O[C@H]1C[C@@](C)(O)C(=O)CC(O)/C(C)=C\[C@H]2OC(=O)C(=C)[C@H]12 (stereo not given in full) | inactive
4 | Cc1nc([C@](C)(O)CO)sc1-c1cnc(N)c(O[C@H](C)c2cc(F)ccc2-n2nccn2)c1 | inactive
5 | C[C@H]1[C@H](O)O[C@@H]2O[C@@]3(C)CC[C@H]4[C@H](C)CC[C@@H]1[C@@]24OO3 | inactive
6 | FC(F)(F)c1ccc(Nc2nc(-c3c(C(F)(F)F)nc4ccccn34)cs2)cc1 | inactive
7 | Cc1ccccc1NC(=O)Nc1ccc(CC(=O)N(C)[C@@H](CC(C)C)C(=O)NCC[C@H](NC(=O)[C@@H]2CCCN2S(=O)(=O)c2cc(Cl)cc(Cl)c2)C(=O)O)cc1 | inactive
8 | O=C(NOCC(O)CO)c1ccc(F)c(F)c1Nc1ccc(I)cc1F (stereo not given) | inactive
9 | Cc1ccc(NC(=O)c2ccc(CN3CC[C@H](N(C)C)C3)c(C(F)(F)F)c2)cc1Nc1nccc(-c2cncnc2)n1 | inactive
10 | Cc1ccc([N+](=O)[O-])cc1S(=O)(=O)N(C)/N=C/c1cnc2ccc(Br)cn12 | inactive
11 | COc1ccc(C(=O)C2CCN(CC(=O)N(Cc3nc4c(c(=O)[nH]3)COCC4)CC3CC3)CC2)cc1 | inactive
12 | CC1(C)CCC[C@@]2(C)C1[C@H](OC(=O)/C=C/C=C/C(=O)O)C=C1COC(=O)[C@@]12O (stereo not given in full) | inactive
13 | CCCCNc1ncc2c(-c3ccc(CN4CCN(C)CC4)cc3)cn(C3CCC(O)CC3)c2n1 (stereo not given) | inactive
14 | Cc1c(F)cc(C(=O)NC2CC2)cc1-c1c(F)cn2c(C(C)(C)C)nnc2c1F | inactive
15 | CC(C)c1ccc(CO)cc1O[C@@H]1O[C@H](CO)[C@@H](O)[C@H](O)[C@H]1O | inactive
16 | CCNC(=O)Nc1ncc(-c2cc(-c3c(C)cc(OC)cc3C)nc(-c3cnccn3)n2)s1 | inactive
17 | CN[C@@H]1[C@H](O[C@H]2[C@H](O[C@@H]3[C@@H](O)[C@H](O)[C@@H](N=C(N)N)[C@H](O)[C@H]3N=C(N)N)O[C@@H](C)[C@]2(O)C=O)O[C@@H](CO)[C@H](O)[C@H]1O | inactive
18 | CN1CCN(c2ccc(C(=O)Nc3n[nH]c4ccc(Cc5cc(F)cc(F)c5)cc34)c(NC3CCOCC3)c2)CC1 | inactive
19 | O=C1NC(Cc2c[nH]c3ccccc23)C(=O)NC1Cc1cnc[nH]1 (stereo not given) | inactive
20 | CC1(C)CC2C(C1)C(C)(O)C13CC1(COC3=O)C2O (stereo not given) | inactive
21 | Cc1ccc(S(=O)(=O)Cc2nc(-c3ccc(C(=O)NCc4cccnc4)cc3)oc2C)cc1 | inactive
22 | Cc1cc(O)c(-c2ccc([C@@H](C)CN(C)C)cc2)c2c1[nH]c(=O)c1sccc12 | inactive
23 | COC(=O)CCC(=O)OC[C@]1(C)CCC[C@@]2(C)C3CC[C@]4(C)C=CC3(CCC12)C4 (stereo not given in full) | inactive
24 | O=C(O)c1ccc(CN2CCC(CN[C@@H]3C[C@H]3c3ccccc3)CC2)cc1 | inactive
25 | NC[C@@](O)(c1ccc(Cl)cc1)c1ccc(-c2cn[nH]c2)cc1 | inactive
